The panel holds about 83,000 compounds, 20% with a hit somewhere; the sample as a whole holds those more often.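 Assay: single dose, 48 h. Readout: percent growth (0 = no net growth; negative = cell death). Active: <10.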 Active and inactive are the calls of the source.

We go through 39 compounds from PubChem BioAssay (NCI).

The assay relates to OVCAR-8 ovarian. Description: NCI-60 one-dose screen, 48 h (100 = growth as untreated, 0 = no growth, -100 = all killed). As to conditions: 10 µM unless noted.
For the compound `ClC(Cl)c1nc(-c2cccs2)n2nc(-c3ccccc3)cc2n1`, the growth is 12% (inactive).
For `O=C(COc1ccc(C2SCC(=O)N2c2ccccc2)cc1)c1ccccc1` (centres undefined) the value was 94.1% (inactive).
For `c1ccc(-c2n(Cc3ccc4ccccc4c3)c3c4ccccc4c4ccccc4c3[n+]2Cc2ccc3ccccc3c2)cc1` the value was -69.1% (active); for `O=C1[C@@H]2Cc3c([nH]c4ccccc34)[C@H](c3c(Cl)cccc3Cl)N2C(=O)CN1C1CCN(Cc2c(F)cccc2F)CC1`, 79.3% (inactive); for `NCCN1CCN(c2nc(-c3ccccc3)nc3nc(-c4ccccc4)oc23)CC1`, -16.4% (active).
On to `C/C(=C(/C)C1CC1CCN(C(=O)c1ccccn1)S(=O)(=O)c1ccc(C)cc1)C1CCCCC1` (centres undefined), for which the growth was 96.8% (inactive).
With `Cc1nn(-c2ccccc2)cc1/C=N/Nc1nc(Nc2ccccc2)nc(Nc2ccc(S(N)(=O)=O)cc2)n1`, the growth was 18.2% (inactive).
For `Brc1cccc(/C=N/Nc2nc(N/N=C/c3cccc(Br)c3)nc(N3CCOCC3)n2)c1` the value was 37.4% (inactive); for `COc1cc(/C=C2\SC(=O)NC2=O)ccc1OCC(=O)Nc1ccc(C(=O)/C=C/c2cc3ccccc3nc2Cl)cc1`, 84% (inactive).
The value for `O=c1oc2ccc(-c3ccc(F)cc3F)cc2c(=O)n1-c1ccc(F)c(F)c1` was 8.19% (active); that for `CC[C@@](C)(NC(=O)C(C)(C)NC(=O)[C@@H](NC(=O)[C@@H]1CCCN1C(=O)C(C)(C)NC(=O)[C@H](CC(C)C)NC(=O)CNC(=O)C(C)(C)NC(=O)[C@@H](NC(=O)C(C)(C)NC(=O)[C@H](CCC(N)=O)NC(=O)[C@H](C)NC(=O)C(C)(C)NC(=O)[C@H](C)NC(=O)C(C)(C)NC(=O)[C@@H]1CCCN1C(=O)C(C)(C)NC(C)=O)C(C)C)C(C)C)C(=O)N[C@@H](CCC(N)=O)C(=O)N[C@@H](CCC(N)=O)C(=O)N[C@H](CO)Cc1ccccc1` was 94.5% [4.25 µM] (inactive); that for `O=C(/C=C/c1cn(-c2ccccc2)nc1-c1ccc(Cl)cc1)c1cc2ccccc2oc1=O` was 52.8% (inactive).
The value for `CCN1C(=O)N(CC)C2SC(N/N=C/c3ccc(OC)cc3)=NC21` (centres undefined) was 26% (inactive); that for `O=C(O)c1ccc(-n2cc(CNc3ccc(F)cc3)c(-c3ccc(C(F)(F)F)cc3)n2)cc1` was 71.8% (inactive).
With `COc1cc(/C=C/C(=O)c2ccc(NC(=O)COc3cccc4cccnc34)cc2)cc(OC)c1OC`, the growth was 79.7% (inactive).
The value for `COc1cc(CNC(=O)Cc2ccccc2[N+](=O)[O-])ccc1OCC(=O)NO` was 101% (inactive); that for `Oc1ccc(CSc2nnc(-c3cnccn3)o2)c2cccnc12` was 15.1% (inactive); that for `O=C(NCCCNc1cc(-c2cn(-c3ccccc3)nc2-c2cccc(O)c2)ccn1)Nc1ccc(F)cc1` was 21.2% (inactive).
For `COc1ccc(-c2nn(-c3ccccc3)cc2/C=C/C(=O)c2ccc(NC(=O)CCCCCCC(=O)NO)cc2)cc1` the value was 99.7% (inactive); for `O=C1[C@H]2Cc3c([nH]c4ccccc34)[C@@H](c3c(Cl)cccc3Cl)N2C(=O)CN1C1CCN(Cc2ccccc2)CC1`, 74.5% (inactive).
The value for `COc1cccc(/C=C/C(=O)c2ccc(NC(=O)COc3cccc4cccnc34)cc2)c1` was 98.1% (inactive); that for `CCCC(=O)NC(c1cccnc1)c1cc(Cl)c2cccnc2c1O` (centres undefined) was 21.9% (inactive); that for `C/C(=N/Nc1nc(N/N=C(/C)c2ccc([N+](=O)[O-])cc2)nc(N2CCOCC2)n1)c1ccc([N+](=O)[O-])cc1` was 63.6% (inactive).
Turning to `Oc1ccc(CSc2nnc(-c3cnccn3)n2-c2ccccc2)c2cccnc12`, the growth is 23.1% (inactive).
Consider `CCOC(=O)C1=C(C)Nc2nc3ccccc3n2C1c1ccccc1` (centres undefined), for which the growth was 96.6% (inactive).
The value for `Oc1ccc(CSc2nnc(-c3ccc(Br)cc3)o2)c2cccnc12` was 27.7% (inactive); that for `CNC(=O)c1cc(N2CCc3cc(NC(=O)Nc4ccc(Cl)c(Cl)c4)ccc32)ccn1` was 90% (inactive).
The value for `COc1cc2cc(Oc3ccc(NC(=O)Nc4cc(C(F)(F)F)cc(C(F)(F)F)c4)cc3)c(C)nc2cc1OCCN(C)C` was 113% (inactive); that for `Cc1cc(O)c(=O)cc2c1C[C@H]1CC(C)(C)/C=C/C[C@]3(C)Oc4cc(=O)c(O)cc(C)c4C[C@H]3C[C@H](O)[C@@]1(C)O2` was 2.98% (active).
For `COc1ccc(-c2nnc(SCc3ccc(O)c4ncccc34)n2-c2ccccc2)cc1` the value was 16.1% (inactive); for `O=C(CCCCCCN1CC(=O)N2[C@@H](c3ccc(Cl)c(F)c3)c3[nH]c4ccccc4c3C[C@H]2C1=O)NO`, 66.5% (inactive).
With `Oc1ccc(CSc2nnc(-c3ccccc3)n2-c2ccccc2)c2cccnc12`, the growth is 16.8% (inactive).
The value for `Cc1ccc(NC(=O)c2ccc(CN3CCN(C)CC3)c(C(F)(F)F)c2)cc1Oc1ccc(-c2[nH]nc3ncnc(N)c23)cc1` was 94.5% (inactive).
The value for `CC(c1ccccc1)N1C(=O)/C(=C/c2csc(C#N)n2)SC1=S` (centres undefined) was 93.4% (inactive); that for `O=C(COc1ccc(C2SCC(=O)N2c2ccc(F)cc2)cc1)c1ccccc1` (centres undefined) was 94.4% (inactive); that for `COc1ccc(-c2nnc(SCc3ccc(O)c4ncccc34)o2)cc1` was 35.1% (inactive).
With `O=c1[nH]c(CNc2ccc(NCc3c(-c4ccccc4)no[n+]3[O-])cc2)nc2c1cnn2-c1ccccc1`, the growth was 79.4% (inactive).
For the compound `COc1ccc(N)cc1C(=O)Nc1cccc(-c2cc(=O)c3c(OC)c(OC)c(OC)cc3o2)c1`, the growth was 56.4% (inactive).
For `CCCC(=O)NC(c1cccnc1)c1cc(C(C)=O)c2cccnc2c1O` (centres undefined) the value was 21.7% (inactive).
